In general, AC50 refers to the concentration at which the activity in the assay is half-maximal.

“And” between values parts separate entries of the source, which are not always exact repeats. Identical values can stand only once. Results filed as inconclusive are left out. The source made the active and inactive calls. The calls were made as follows: active = hit-call score of the fitted dose curve at least 0.9, where 1 is the maximum; inconclusive = response in the unintended direction; inactive = score below 0.9.

Retinoic acid receptor RXR-alpha (Homo sapiens), sequence (P19793 whole entry, looked up, the tested form may be a part): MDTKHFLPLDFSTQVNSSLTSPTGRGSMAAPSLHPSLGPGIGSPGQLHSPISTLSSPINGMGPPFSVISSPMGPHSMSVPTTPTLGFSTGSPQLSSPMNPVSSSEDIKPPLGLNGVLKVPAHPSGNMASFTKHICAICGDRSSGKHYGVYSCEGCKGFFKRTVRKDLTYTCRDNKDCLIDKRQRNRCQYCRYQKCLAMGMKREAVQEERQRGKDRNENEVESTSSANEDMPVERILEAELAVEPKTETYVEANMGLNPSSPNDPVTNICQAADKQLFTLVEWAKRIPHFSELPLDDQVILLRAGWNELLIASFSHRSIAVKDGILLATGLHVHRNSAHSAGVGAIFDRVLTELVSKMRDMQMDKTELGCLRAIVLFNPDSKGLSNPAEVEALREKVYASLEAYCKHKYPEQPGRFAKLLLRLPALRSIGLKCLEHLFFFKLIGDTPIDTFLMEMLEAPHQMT

The experiment concerns the target Retinoic acid receptor RXR-alpha (Homo sapiens) (UniProt P19793). The experiment is described as follows: OT_NURR1_NURR1RXRa_1440: Odyssey Thera (OT) 24-hour HEK293T Protein Complementation Assay for Nurr1/retinoid X receptor (RXR) (AID 2283386). In a few lines:
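HEK293T cells were dosed with compound and read 24 h later by fluorescence intensity in a protein-fragment complementation format, where Nurr1–RXRα interaction reconstitutes a split reporter. Activity was fitted as gain of signal relative to DMSO baseline.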
With `O=S1(=O)OC(c2cc(Br)c(O)c(Br)c2)(c2cc(Br)c(O)c(Br)c2)c2ccccc21`, the AC50 was 14.4 µM (active). Turning to `CCCCCCCCCCCCc1cccc(S(=O)(=O)O)c1`, the outcome was inactive. The same measure, in the same setting: as for `Nc1ncn[nH]1`, the entry is “inactive”. Same read-out and setting: as for `CN(C)C(=S)S`, the entry is “inactive”.

Consider `O=C1c2ccccc2C(=O)C1C(=O)C(c1ccccc1)c1ccc(Cl)cc1` (centres undefined), for which the AC50 is 73.2 µM (active). Consider `COc1ccccc1N`, for which the outcome was inactive.

For the compound `Clc1cccc(Cl)c1Cl`, the compound was called inactive. Turning to `O=C(NC(=O)c1c(F)cccc1F)Nc1cc(Cl)c(OC(F)(F)C(F)C(F)(F)F)cc1Cl` (centres undefined), the AC50 is 50 µM (active). Consider `N#CCCC(Br)(C#N)CBr` (centres undefined), for which the compound was called inactive. With `O=C(O)COc1cc(Cl)c(Cl)cc1Cl`, the compound was called inactive. Same read-out and setting: the same measure for `O=S1OC[C@@H]2[C@H](CO1)[C@]1(Cl)C(Cl)=C(Cl)[C@@]2(Cl)C1(Cl)Cl` (some centres undefined): “inactive”. With `COc1ccc(N)cc1`, the half-maximal activity concentration (AC50) is 13.8 µM (active).

As for `O=c1[nH]c(=O)n(Cl)c(=O)n1Cl`, the result was inactive. As for `O=c1nc(O)n(Cl)c(=O)n1Cl`, the call was inactive. Still for that read-out and setting: as for `C=CC(Cl)CCl` (centres undefined), the entry is “inactive”. Still for that read-out and setting: the same measure for `COc1nn(C(=O)NS(=O)(=O)c2ccccc2OC(F)(F)F)c(=O)n1C`: “inactive”. For the compound `Oc1cc(Cl)c(Cl)cc1Cl`, the half-maximal activity concentration (AC50) was 81.6 µM (active) and 83.4 µM (active). On to `O=[N+]([O-])c1ccccc1O`, for which the compound was called inactive. In the case of `CNC(=O)O/N=C/C(C)(C)S(C)(=O)=O`, the compound was called inactive.

Turning to `O=C(O)C1(c2ccc3c(c2)OC[C@H](Cc2ccc(-c4ccccc4)cc2)[C@H]3O)CCCC1`, the AC50 was 79.5 µM (active) and 87.5 µM (active).

For `CCOP(=S)(OCC)O/N=C(\C#N)c1ccccc1`, the result was inactive. As for `OCCCCO`, the compound was called inactive. In the case of `O=C(NC(=O)c1c(F)cccc1F)Nc1ccc(Cl)cc1`, the compound was classed as inactive. For `N#CS`, the call was inactive. On the same count and under the same terms, the same measure for `CCCCCCCCCCCCOS(=O)(=O)O`: “inactive”; for `Cc1cc(Cl)ccc1OCCCC(=O)O`: “inactive”; for `OCCN(CCO)CCO`: “inactive”. For the compound `N#Cc1cccnc1`, the outcome was inactive. The same measure, in the same setting: the same measure for `Clc1cccc(Cl)c1`: “inactive”; for `CCN(CCO)CCO`: “inactive”; for `O=C(CBr)c1ccc(O)cc1`: “inactive”. On the same count and under the same terms, the same measure for `CCOc1ccc(N)cc1`: “inactive”. The same measure, in the same setting: the same measure for `O=C(N[C@H]1CN2CCC1CC2)c1ccc2c(c1)OCCO2`: “inactive”. Take `CC(O)(CS(=O)(=O)c1ccc(F)cc1)C(=O)Nc1ccc(C#N)c(C(F)(F)F)c1` (centres undefined): the result was inactive.

These data come from PubChem BioAssay (EPA / NIEHS).
